Reference: the supplement of paper PMC10849652
Of roughly 7,900 targets only a part is listed; those with a hit were picked by preference. About 0.6% of all pairs of compound and target were hits. A number with no mark means an inactive call.

Columns and labels:
Assay in all cases: log2 fold change, soluble protein after heating vs DMSO (PISA); higher = thermal stabilisation; K562 cells, 10 uM, 30 min; active = over 0.2 and 3.5 SD of the protein, either way, in both replicates (recomputed)
erlotinib = compound: C#Cc1cccc(Nc2ncnc3cc(OCCOC)c(OCCOC)cc23)c1 [erlotinib]
Outline: (§1)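 For each measurement, 10 μM compound was applied for 30 min to K562 cells at 2×10^6 cells/mL. Aliquots were heated for 3 min across 48°C-58°C, pooled, and extracted in PBS with 0.5% NP-40 at 4°C; the supernatant after 21,000xg for 90 min was soluble protein. This was quantified by TMTpro 16plex LC-MS/MS with channel sums equalised, and thermal stability was reported relative to control samples from duplicates, on a log2 fold-change scale.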

[1] = compound: C/C(=N\NC(=O)C1=CC(=CC=C1)S(=O)(=O)N2CCOCC2)/C3=C(C=CC(=C3)Cl)O
Outline: as §1

[2] = compound: C1=CC(=C(C=C1Cl)C2=NC3=NC=CN=C3C(=N2)NC4=CC=NC=C4)F
Outline: as §1

[3] = compound: C1=CC(=CC=C1C2=NC3=C(N2)C=C(C=C3)C(=O)N)OC4=CC=C(C=C4)Cl
Outline: as §1

[4] = compound: C1=CC2=C(C=CC(=C2)/C=C\3/C(=O)NC(=NCC4=CC=CS4)S3)N=C1
Outline: as §1

[5] = compound: C1=CC=C(C=C1)C2=NC(=C(N2)C3=CC=NC=C3)C4=CC(=C(C=C4)Cl)O
Outline: as §1

[6] = compound: C1=CC=C2C(=C1)C3=NNC4=CC=CC(=C43)C2=O
Outline: as §1

[7] = compound: C1CCN(C1)C(=O)NC2=CC=CC(=C2)NC3=NC=C(C(=N3)NCCC4=CN=CN4)Br
Outline: as §1

[8] = compound: C1CN(CCC1(CC2=CC=C(C=C2)Cl)N)C3=NC=NC4=C3C=CN4
Outline: as §1

IRAK-1-4 Inhibitor I = compound: C1COCCN1CCN2C3=CC=CC=C3N=C2NC(=O)C4=CC(=CC=C4)[N+](=O)[O-] [IRAK-1-4 Inhibitor I]
Outline: as §1

[9] = compound: CC(=O)c1cnc2ccc(-c3cc(Cl)c(O)c(Cl)c3)nc2c1N[C@H]1CC[C@H](CN(C)C)CC1
Outline: as §1

ralimetinib = compound: CC(C)(C)Cn1c(N)nc2ccc(-c3[nH]c(C(C)(C)C)nc3-c3ccc(F)cc3)nc21 [ralimetinib]
Outline: as §1

[10] = compound: CC(C)(O)CC(=O)NCCn1ccc2ncnc(Nc3ccc(Oc4cccc(C(F)(F)F)c4)c(Cl)c3)c21
Outline: as §1

[11] = compound: CC(C)C1=C2N=C(C=C(N2N=C1)NCC3=CC=CC=C3)NCCCCCCN
Outline: as §1

[12] = compound: CC(C)C[C@@H](C=O)NC(=O)[C@H](CC(C)C)NC(=O)[C@H](CC(C)C)NC(=O)OCc1ccccc1
Outline: as §1

pinometostat = compound: CC(C)N(C[C@H]1O[C@@H](n2cnc3c(N)ncnc32)[C@H](O)[C@@H]1O)[C@H]1C[C@@H](CCc2nc3cc(C(C)(C)C)ccc3[nH]2)C1 [pinometostat]
Outline: as §1

[13] = compound: CC1=C(C(CC(=O)N1)C2=CC=C(C=C2)C(F)(F)F)C(=O)NC3=C(C=C4C(=C3)C=NN4)F
Outline: as §1

[14] = compound: CC1=C(C2=C(C=C1)C(=O)C3=CC=CC=C3N2CCCN)C
Outline: as §1

[15] = compound: C1=CC2=NC=CN=C2C=C1/C=C/3\C(=O)NC(=O)S3
Outline: as §1

ibrutinib = compound: C=CC(=O)N1CCC[C@@H](n2nc(-c3ccc(Oc4ccccc4)cc3)c3c(N)ncnc32)C1 [ibrutinib]
Outline: as §1

UniProt Q13111, sequence (Q13111 whole entry, looked up): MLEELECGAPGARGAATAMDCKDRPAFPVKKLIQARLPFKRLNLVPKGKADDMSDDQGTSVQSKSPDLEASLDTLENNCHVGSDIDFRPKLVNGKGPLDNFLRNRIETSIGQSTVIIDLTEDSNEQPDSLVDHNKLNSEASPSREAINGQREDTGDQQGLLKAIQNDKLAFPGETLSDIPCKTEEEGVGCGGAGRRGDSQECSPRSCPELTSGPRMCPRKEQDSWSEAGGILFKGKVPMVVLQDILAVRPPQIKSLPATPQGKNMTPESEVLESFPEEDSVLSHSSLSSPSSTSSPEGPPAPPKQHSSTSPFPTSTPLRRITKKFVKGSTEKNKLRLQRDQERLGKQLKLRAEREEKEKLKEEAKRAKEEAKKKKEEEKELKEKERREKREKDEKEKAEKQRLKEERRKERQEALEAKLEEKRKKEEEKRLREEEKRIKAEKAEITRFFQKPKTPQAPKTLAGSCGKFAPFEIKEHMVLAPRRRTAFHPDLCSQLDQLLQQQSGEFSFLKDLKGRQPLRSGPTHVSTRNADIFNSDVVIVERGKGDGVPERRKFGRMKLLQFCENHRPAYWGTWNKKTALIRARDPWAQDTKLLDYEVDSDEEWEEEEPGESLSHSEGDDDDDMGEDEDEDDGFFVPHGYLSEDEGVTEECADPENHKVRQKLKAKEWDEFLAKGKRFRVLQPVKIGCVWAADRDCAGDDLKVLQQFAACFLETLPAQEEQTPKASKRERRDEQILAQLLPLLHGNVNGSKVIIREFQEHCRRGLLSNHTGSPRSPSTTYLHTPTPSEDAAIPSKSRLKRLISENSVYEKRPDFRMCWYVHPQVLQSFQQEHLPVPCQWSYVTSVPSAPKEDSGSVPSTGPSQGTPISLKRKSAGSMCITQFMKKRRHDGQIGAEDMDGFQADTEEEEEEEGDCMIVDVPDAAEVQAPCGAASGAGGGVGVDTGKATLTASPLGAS
UniProt Q02224, sequence (Q02224 whole entry, looked up): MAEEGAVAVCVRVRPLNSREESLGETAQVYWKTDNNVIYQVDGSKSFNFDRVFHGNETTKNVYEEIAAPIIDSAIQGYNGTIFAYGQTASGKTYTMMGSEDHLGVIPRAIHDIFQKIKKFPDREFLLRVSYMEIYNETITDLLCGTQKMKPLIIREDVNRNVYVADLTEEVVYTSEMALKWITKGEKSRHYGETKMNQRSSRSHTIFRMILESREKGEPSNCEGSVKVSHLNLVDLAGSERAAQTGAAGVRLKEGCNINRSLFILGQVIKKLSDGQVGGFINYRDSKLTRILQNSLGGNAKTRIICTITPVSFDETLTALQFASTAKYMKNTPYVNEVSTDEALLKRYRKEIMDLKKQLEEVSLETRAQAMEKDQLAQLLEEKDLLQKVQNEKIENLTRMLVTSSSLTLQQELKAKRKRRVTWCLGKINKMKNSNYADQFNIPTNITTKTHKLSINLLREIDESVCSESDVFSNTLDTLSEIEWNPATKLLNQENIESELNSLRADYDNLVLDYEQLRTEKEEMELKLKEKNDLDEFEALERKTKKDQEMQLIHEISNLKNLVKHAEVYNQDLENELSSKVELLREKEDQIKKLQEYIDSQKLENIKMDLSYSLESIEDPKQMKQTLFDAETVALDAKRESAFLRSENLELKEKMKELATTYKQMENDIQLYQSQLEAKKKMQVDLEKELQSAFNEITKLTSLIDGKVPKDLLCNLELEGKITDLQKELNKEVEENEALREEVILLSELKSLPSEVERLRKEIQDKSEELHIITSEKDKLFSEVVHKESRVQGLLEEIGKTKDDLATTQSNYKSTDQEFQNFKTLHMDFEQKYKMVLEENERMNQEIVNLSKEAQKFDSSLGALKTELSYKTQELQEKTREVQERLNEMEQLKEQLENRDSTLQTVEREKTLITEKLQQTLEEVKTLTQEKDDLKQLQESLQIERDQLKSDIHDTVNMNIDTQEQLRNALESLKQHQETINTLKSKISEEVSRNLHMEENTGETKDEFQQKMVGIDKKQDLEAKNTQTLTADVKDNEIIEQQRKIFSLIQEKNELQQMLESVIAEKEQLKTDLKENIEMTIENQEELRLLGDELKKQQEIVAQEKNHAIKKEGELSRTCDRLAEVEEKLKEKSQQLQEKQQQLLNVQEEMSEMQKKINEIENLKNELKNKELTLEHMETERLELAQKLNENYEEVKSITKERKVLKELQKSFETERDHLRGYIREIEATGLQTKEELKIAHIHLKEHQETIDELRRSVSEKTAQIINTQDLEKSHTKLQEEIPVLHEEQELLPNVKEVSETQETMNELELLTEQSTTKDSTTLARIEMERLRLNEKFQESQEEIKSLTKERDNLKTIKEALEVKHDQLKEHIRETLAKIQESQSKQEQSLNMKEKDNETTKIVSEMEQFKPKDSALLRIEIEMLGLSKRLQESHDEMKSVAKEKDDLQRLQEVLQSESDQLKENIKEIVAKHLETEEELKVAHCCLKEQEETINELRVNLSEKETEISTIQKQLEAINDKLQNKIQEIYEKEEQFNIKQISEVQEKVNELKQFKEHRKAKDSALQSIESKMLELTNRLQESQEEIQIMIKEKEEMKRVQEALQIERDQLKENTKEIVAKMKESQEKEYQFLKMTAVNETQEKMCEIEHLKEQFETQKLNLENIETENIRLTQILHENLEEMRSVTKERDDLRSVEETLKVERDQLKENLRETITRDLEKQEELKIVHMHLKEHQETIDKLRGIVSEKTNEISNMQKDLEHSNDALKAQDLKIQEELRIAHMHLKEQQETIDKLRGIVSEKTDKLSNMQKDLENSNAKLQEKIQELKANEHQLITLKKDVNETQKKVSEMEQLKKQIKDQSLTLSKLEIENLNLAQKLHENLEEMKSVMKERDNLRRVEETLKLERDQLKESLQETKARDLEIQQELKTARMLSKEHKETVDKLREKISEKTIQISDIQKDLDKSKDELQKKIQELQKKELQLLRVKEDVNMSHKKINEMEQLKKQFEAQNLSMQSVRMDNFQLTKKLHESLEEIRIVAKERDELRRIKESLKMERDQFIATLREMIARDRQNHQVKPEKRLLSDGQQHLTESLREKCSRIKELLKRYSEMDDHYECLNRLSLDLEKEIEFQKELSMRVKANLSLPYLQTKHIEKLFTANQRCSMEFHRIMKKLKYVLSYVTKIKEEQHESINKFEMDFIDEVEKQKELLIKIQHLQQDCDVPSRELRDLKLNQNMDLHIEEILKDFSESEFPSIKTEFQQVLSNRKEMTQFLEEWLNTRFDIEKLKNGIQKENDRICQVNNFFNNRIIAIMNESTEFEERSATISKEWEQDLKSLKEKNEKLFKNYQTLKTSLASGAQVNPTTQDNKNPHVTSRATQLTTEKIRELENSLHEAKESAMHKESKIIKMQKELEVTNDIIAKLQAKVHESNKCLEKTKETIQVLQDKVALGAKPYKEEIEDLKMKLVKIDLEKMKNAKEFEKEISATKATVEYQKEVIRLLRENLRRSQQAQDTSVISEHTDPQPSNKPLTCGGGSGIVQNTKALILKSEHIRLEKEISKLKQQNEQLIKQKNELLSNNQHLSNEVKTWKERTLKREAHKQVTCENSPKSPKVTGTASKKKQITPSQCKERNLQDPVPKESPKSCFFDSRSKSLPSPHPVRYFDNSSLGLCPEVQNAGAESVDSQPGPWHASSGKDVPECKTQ
UniProt A8MTT3, sequence (A8MTT3 whole entry, looked up): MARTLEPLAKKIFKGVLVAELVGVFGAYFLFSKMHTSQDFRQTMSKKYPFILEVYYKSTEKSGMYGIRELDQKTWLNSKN
UniProt P51636, sequence (P51636 whole entry, looked up): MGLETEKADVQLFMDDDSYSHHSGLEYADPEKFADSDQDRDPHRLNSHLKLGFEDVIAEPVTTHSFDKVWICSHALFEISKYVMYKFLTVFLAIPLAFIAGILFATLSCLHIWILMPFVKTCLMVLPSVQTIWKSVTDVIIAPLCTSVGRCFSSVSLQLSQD
UniProt Q5BKX5, sequence (Q5BKX5 whole entry, looked up): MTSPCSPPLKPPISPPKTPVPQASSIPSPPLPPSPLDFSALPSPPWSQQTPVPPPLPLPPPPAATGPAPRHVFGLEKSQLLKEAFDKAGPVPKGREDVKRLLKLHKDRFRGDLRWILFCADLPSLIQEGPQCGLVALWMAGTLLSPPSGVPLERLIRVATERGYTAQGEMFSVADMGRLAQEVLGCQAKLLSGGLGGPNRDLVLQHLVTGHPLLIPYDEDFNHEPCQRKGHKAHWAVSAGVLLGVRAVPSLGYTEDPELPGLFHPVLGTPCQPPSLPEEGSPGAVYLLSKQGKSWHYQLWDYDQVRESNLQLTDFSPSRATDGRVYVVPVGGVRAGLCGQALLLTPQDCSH
UniProt P46527, sequence (P46527 whole entry, looked up): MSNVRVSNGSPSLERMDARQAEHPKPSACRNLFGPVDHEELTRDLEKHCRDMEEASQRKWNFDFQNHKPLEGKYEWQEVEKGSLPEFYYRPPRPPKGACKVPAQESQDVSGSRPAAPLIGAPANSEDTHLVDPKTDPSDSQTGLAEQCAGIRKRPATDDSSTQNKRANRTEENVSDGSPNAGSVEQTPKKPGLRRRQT
UniProt Q00535, sequence (Q00535 whole entry, looked up): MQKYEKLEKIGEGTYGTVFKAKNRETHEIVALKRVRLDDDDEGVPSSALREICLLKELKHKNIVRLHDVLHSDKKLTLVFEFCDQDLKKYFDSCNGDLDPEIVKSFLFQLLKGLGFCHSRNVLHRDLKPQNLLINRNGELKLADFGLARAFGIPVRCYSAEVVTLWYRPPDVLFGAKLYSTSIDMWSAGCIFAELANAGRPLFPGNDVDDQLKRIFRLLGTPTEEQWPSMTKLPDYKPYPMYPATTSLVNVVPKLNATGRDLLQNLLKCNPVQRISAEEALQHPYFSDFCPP
UniProt Q96MX0, sequence (Q96MX0 whole entry, looked up): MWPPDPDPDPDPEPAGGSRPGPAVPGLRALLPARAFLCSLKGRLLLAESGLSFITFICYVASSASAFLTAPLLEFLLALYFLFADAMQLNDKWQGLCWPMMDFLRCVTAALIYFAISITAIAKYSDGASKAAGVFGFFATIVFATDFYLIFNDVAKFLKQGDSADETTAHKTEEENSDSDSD
UniProt P24311, sequence (P24311 whole entry, looked up): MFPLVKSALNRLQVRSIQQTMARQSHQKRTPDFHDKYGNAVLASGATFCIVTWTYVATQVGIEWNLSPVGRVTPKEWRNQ

Target | log2 fold change (erlotinib) | log2 fold change [1] | log2 fold change [2] | log2 fold change [3] | log2 fold change [4] | log2 fold change [5] | log2 fold change [6] | log2 fold change [7] | log2 fold change [8] | log2 fold change (IRAK-1-4 Inhibitor I) | log2 fold change [9] | log2 fold change (ralimetinib) | log2 fold change [10] | log2 fold change [11] | log2 fold change [12] | log2 fold change (pinometostat) | log2 fold change [13] | log2 fold change [14] | log2 fold change [15] | log2 fold change (ibrutinib)
CDCA2 (UniProt Q69YH5) | 0.519 (active) | -0.46 | 0.043 | -0.333 | 0.048 | -0.002 | -0.033 | -0.082 | 0.256 | 0.023 | 0.011 | 0.081 | -0.138 | -0.009 | 0.188 | -0.008 | -0.018 | -0.003 |  | 
CORO2A (UniProt Q92828) | -0.035 | 0.064 |  | -0.011 | -0.001 | 0.138 | -0.042 | 0.034 | 0.031 |  | -0.022 | 0.019 |  | -0.088 | 0.21 |  | 0.008 | 0.01 | 0.127 | -0.068
CMTM3 (UniProt Q96MX0) | 0.032 | -0.055 | 0.166 | -0.044 | 0.034 |  | -0.007 | 0.002 | 0.051 | 0.021 | 0.003 |  | -0.108 | 0.068 |  | 0 | 0.12 | -0.062 | 0.066 | 0.014
CDK5 (UniProt Q00535) | -0.02 | -0.009 | 0.041 | -0.008 | -0.014 | -0.02 |  | 0.017 | 0.038 | 0.008 | 0.038 | 0.032 | -0.07 | -0.021 | 0.043 | 0.024 | 0.038 | 0.028 | 0.052 | -0.009
CLN8 (UniProt Q9UBY8) | 0.012 | 0.198 |  | 0.01 | 0.212 | -0.208 | -0.06 | 0.003 | -0.171 |  | -0.164 | 0.643 |  | 0.017 | 0.139 |  | 0.043 | 0.138 | 0.099 | 
CENPE (UniProt Q02224) | 0.268 | 0.525 |  | -0.096 | -0.875 (active) | 0.072 | 0.444 | 0.011 | 0.032 | 0.046 | 0.431 | 0.119 |  | 0.211 | 0.11 | -0.002 |  | 0.101 | 0.098 | -0.184
CLSPN (UniProt Q9HAW4) | -0.09 | -0.022 | -0.024 | 0.02 | -0.035 | -0.062 | -0.027 | -0.083 | 0.033 | 0.028 | -0.04 | -0.033 | 0.038 | -0.062 | 0.124 | -0.018 | 0.009 | -0.541 (active) | 0.032 | 
COG2 (UniProt Q14746) | -0.082 | -0.367 | 0.012 | -0.026 | 0.478 | -0.223 | -0.137 | 0.257 | -0.065 | -0.232 | -0.042 | 0.099 | -0.317 | -0.009 | 0.18 | -0.043 | 0.132 | -0.108 |  | 
CLN5 (UniProt O75503) | 0.146 | -0.049 | 0.063 | 0.103 | 0.023 |  | 0.15 | -0.02 | -0.285 | 0.023 | -0.03 |  | 0.001 | -0.62 |  | -0.062 | -0.039 | -0.028 | 0.016 | 
C19orf54 (UniProt Q5BKX5) | -0.094 | -0.054 | 0.024 | 0.008 | -0.005 | -0.024 | 0.026 | -0.027 | -0.543 (active) | 0.008 | 0.045 | 0.019 | -0.003 | -0.022 | 0.08 | -0.016 |  | -0.054 |  | 
CDK17 isoform 2 (UniProt Q00537) | 0.086 | 0.008 | 0.059 | -0.075 | -0.123 |  | 0.064 |  |  | 0.101 | 0.258 |  | -0.069 | 0.078 |  | 0.037 |  |  | -0.081 | 0.003
CDK2AP2 (UniProt O75956) | -0.142 | -0.007 | 0.037 | 0.043 | 0.063 | 0.007 | 0 |  |  | -0.087 | 0.094 | 0 | -0.077 | 0.258 | -0.438 (active) | -0.135 | 0.03 |  | 0.103 | 0.011
CLUH (UniProt O75153) | 0.08 | 0 | 0.318 | -0.042 | 0.137 | 0.03 | 0.058 | -0.043 | -0.027 | 0.107 | 0.467 (active) | 0.028 | -0.048 | -0.179 | -0.009 | 0.045 | -0.094 | 0.095 | 0.324 (active) | 
CHAF1A (UniProt Q13111) | -0.046 | -0.014 | -0.121 | 0.053 | 0.027 | -0.047 | -0.114 |  |  | 0 | -0.118 | 0.056 | 0.067 | -0.066 | 0.08 | -0.028 | -0.042 |  | 0.135 | -0.143
COX7B (UniProt P24311) | -0.022 | 0.058 | 0.109 | 0.006 | -0.081 |  | -0.009 | 0.085 | 0.016 | 0.045 | 0.034 |  | -0.011 | 0.112 |  | -0.139 | -0.011 | 0.266 | 0.057 | 0.074
CEBPZOS (UniProt A8MTT3) | -0.017 | 0.084 |  | 0.015 | 0.039 | 0.03 | 0.057 | 0.05 | -0.03 | -0.034 | 0.003 | -0.076 |  | 0.018 | -0.059 | -0.026 | 0.02 | 0 | 0.074 | -0.095
CNOT4 isoform 9 (UniProt O95628) | -0.011 | -0.022 |  | 0.047 | 0.089 | 0.053 | 0.245 | 0.175 | 0.455 | 0.09 | 0.189 | 0.128 |  | -0.068 | 0.015 | -0.028 | -0.024 | 0.202 | 0.018 | 0.089
CDKN1B (UniProt P46527) | -0.076 | 0.027 | -0.133 | 0.064 | -0.217 | -0.1 | -0.01 |  |  | 0.023 | 0.173 | -0.024 | 0.012 | 0.215 | 0.536 (active) | -0.023 | 0.018 |  | -0.049 | 0.015
CAV2 (UniProt P51636) | -0.01 | -0.066 |  | 0.076 | -0.018 |  | 0.057 | 0.025 | -0.021 | -0.165 | 0.025 |  |  | -0.073 |  | 0.178 | 0.028 | 0.005 | -0.559 | 0.105
